VDR inh: inhibitors of human vitamin D receptor; P11473; VDR-SRC2-3 peptide fluorescence polarization, 2 h; Potency, µM, without a hit: max response, negative = inhibition, usual class: inhibitors; 0.93% of 400,000 active; AID 504847; also: potency is read from the fitted curve at half-maximal effect
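After 23 nl compound addition and a short centrifugation, plates sat for 2 hours at ambient temperature; polarization of fluorescence then indicated loss of VDR binding to peptide SRC2-3.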
PLK1 PBD inh: PLK1 (human) polo-box domain binding inhibition | P53350 | Plk1 PBD binding of FITC phosphopeptide, fluorescence polarization | Potency, µM, for the others: max response, negative = inhibition, actives largely listed as inhibitors | 2.8% of 360,000 active | AID 720504; also: potency is read from the fitted curve at half-maximal effect; series mostly up to about 57 µM; nearly all actives have a fitted effect of over 65% in size
Target sequence (P53350 whole entry, looked up, the tested form may be a part): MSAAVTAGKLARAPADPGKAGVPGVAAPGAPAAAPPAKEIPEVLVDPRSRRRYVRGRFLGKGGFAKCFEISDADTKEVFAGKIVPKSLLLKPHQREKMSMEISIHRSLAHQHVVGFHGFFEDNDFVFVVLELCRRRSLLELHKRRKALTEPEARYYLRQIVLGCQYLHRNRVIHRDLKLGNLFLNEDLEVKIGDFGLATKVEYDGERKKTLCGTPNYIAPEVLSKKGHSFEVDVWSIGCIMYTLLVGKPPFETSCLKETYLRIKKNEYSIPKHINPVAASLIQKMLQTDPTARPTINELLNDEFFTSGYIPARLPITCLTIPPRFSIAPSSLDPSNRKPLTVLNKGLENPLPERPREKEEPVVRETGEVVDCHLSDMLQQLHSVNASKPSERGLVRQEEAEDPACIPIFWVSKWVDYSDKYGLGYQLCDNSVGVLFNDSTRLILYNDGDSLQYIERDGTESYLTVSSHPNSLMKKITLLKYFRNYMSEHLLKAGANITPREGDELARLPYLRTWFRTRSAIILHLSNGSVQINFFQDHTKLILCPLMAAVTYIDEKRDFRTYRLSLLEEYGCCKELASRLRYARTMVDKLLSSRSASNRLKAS
CCT modulator: modulators of cytosolic chaperonin (CCT/TRiC) activity. 0.3% of 360,000 active. purified chaperonin ATPase assay, HTRF ADP detection, 30 min. AID 651819. activity change, % (test concentration not listed), hits read low; in the data active = activity change below about -30%
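Nucleotide hydrolysis assay: TRiC at 20–40 nM final (set by batch activity) with 10 uM ATP, 30 min at 37 °C, in presence of 76 uM compound. Detection by competitive ADP HTRF, 30 min ambient.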
Sfp inh: blocks B. subtilis Sfp PPTase activity | Q9F4F7 | Biochemical Sfp PPTase activity, qHTS | Potency, µM, inactives show largest response in the series, negative = inhibition, hits mostly inhibitors | 3.5% of 310,000 active | AID 1490;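 also: the enzyme is Sfp with the accession as filed and its product quenches rhodamine fluorescence; potency is read from the fitted curve at half-maximal effect; 0% = enzyme reaction without inhibitor and -100% = no enzyme wells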
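Step 1, compound plus 15 nM Sfp-PPTase, 15 min, room temperature. Step 2, add rhodamine-CoA (5 uM) and BHQ-2-YbbR (12.5 uM). Step 3, read 525/598 nm fluorescence at 0 and 30 min.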
Mm-Cpn inhibitor: M. maripaludis TRiC chaperonin inhibition; purified Mm-Cpn ATPase, ADP Transcreener TR-FRET; Potency, µM (titrated, usually from 76.9 µM), without a hit: at the top dose activity, negative = inhibition, usual class: inhibitors; 0.031% of 330,000 active; AID 504842; also: potency is read from the fitted curve at half-maximal effect; nearly all actives have a fitted effect of over 80% in size
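Purified archaeal chaperonin (25 nM final) was preincubated with compound for 10 min at 37°C, then ATP (10 uM final) was added for 30 min at 37°C in Tris pH 7.4/KCl/MgCl2/DTT buffer. ADP was quantified by HTRF Transcreener TR-FRET.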
G9a inh: inhibitors of human histone lysine methyltransferase G9a | 8.8% of 350,000 active | Potency, µM (series often up to 102 µM), inactives show at the highest dose activity, negative = inhibition, most hits filed as inhibitors | AID 504332 | G9a H3K9 monomethylation, AlphaScreen, 2 h; also: potency is read from the fitted curve at half-maximal effect; nearly all actives have a fitted effect of over 75% in size
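AlphaScreen detection with an anti-monomethyl H3K9 antibody quantified product after a 2 h room-temperature reaction containing 500 nM biotinylated H3K9 peptide, 20 µM SAM and 20 nM enzyme, which had been preincubated 15 min with compound.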
Numbers without * were called inactive; ? = inconclusive; . = not tested or not shown; [ ] = another dose, or the depositor's remark. Only some compounds are listed: those with a hit (about 10% of all), similar ones and a draw of the others. Unless noted, calls follow the shape of the dose curve; as a rule, active = well fitted curve in the direction sought with a large enough effect; inconclusive = small, poorly fitted or top-dose-only effect, or another doubt; inactive = no such curve, though single readings can be large; an effect the other way counts as inactive or inconclusive. Unless noted, % is scaled to controls: 0 for no effect and ±100 for the full control effect.

SMILES	VDR inh	PLK1 PBD inh	CCT modulator	Sfp inh	Mm-Cpn inhibitor	G9a inh
CCOC(=O)c1sc2nc(C)n(N)c(=O)c2c1C	2%	4%	-1	9%	-1%	2%
COc1cccc(-n2c(Cn3nc(C(F)(F)F)cc3C)n[nH]c2=S)c1	4%	1%	-5	-4%	1%	8.9µM*
CCCc1c(C)[nH]c2ccc(C(=O)O)cc2c1=S	-27%	13µM*	-4	25µM*	-3%	.
COc1ccc2[nH]c(=O)c(CN(c3ccccc3)S(=O)(=O)c3ccccc3)cc2c1	4%	1%	-1	4%	-9%	12%
COc1ccc(OCc2cccc(C(=O)Nc3ccc(CN4CCCCC4)cc3)c2)cc1	14%	2%	2	-18%	-4%	?
Cc1oc2ncnc(N3CCCCC3)c2c1C(=O)NCC1CCN(Cc2cccc(F)c2)CC1	7%	.	.	.	.	-13%[59 µM]
NC(=O)c1c(N)sc2c1CCCC2	-28%	24µM*	-1	25µM*	-2%	2.5µM*
O=C(O)c1cccc(NC(=S)N/N=C/c2ccccc2OCc2cccc(Br)c2)c1	?	?	0	?	0%	45µM*
Cc1ccc(S(=O)(=O)N(C)/N=C2/C(=O)N(CC(=O)O)c3ccccc32)cc1	-6%	-14%	3	-12%	0%	14µM*
O=S(=O)(Nc1ccc(N2CCOCC2)cc1)c1cc(Cl)ccc1Cl	2%	-2%	-1	3%	0%	45µM*
Cc1cccn2c(=O)cc(CSc3nnc(NC(=O)C(C)C)s3)nc12	4%	.	.	.	.	33%[59 µM]
CC(=O)Nc1ccc(S(=O)(=O)N2CCCC2)cc1	9%	8%	-3	28%	0%	56%
COc1ccc(NC(=O)c2nc(S(=O)(=O)Cc3cccc(C)c3)ncc2Cl)c(OC)c1	-23%	-9%	0	4%	-5%	-41%
CC(=O)C1=C(O)C(=O)N(CO)C1c1ccccc1F (stereo not given)	16%	0%	-1	4%	0%	56µM*
COCCCCCCCCCCCC(=O)O	-15%	.	.	1%	.	8%[59 µM]
NC1=NC2C(N=C(Br)N2[C@@H]2O[C@H]3COP(=O)(O)O[C@@H]3[C@@H]2O)C(=O)N1 (stereo not given in full)	2%	.	.	4%	.	29%[59 µM]
COc1cc(/C=N/Nc2ccccc2[N+](=O)[O-])cc(OC)c1O	-12%	-6%	-2	-1%	-6%	7.1µM*
CSc1nnc2c3cc(C)ccc3n(Cc3ccccc3)c2n1	-14%	-9%	0	56µM*	1%	?
CCCCOc1ccc(CNC(=O)C2CCCN(c3nnc(-n4c(C)ccc4C)s3)C2)cc1 (stereo not given)	10%	.	.	.	.	-4%[59 µM]
CCN(CC)C(=O)c1sc2[nH]c(=S)n(-c3ccccc3)c(=O)c2c1C	0%	-17%	4	79µM*	-7%	-45%[0.501 µM]
CCN(CC)c1ccc(/C=N\NC(N)=O)cc1	-1%	-11%	1	-8%	-6%	?
O=C(O)c1ccc2c(c1)C(=O)N(Cc1ccco1)C2=O	-24%	?	4	0%	2%	56µM*
CCOC(=O)C(C)Sc1nc(=O)n2ccccc2n1 (stereo not given)	-13%	24µM*	-3	6%	1%	14%
Cc1ccc(CN(C(=O)COc2ccc(Cl)c(C)c2)c2ccccn2)o1	5%	.	.	.	.	1%[59 µM]
Cc1conc1NC(c1cccs1)c1ccc2cccnc2c1O (stereo not given)	.	.	.	50µM*	1%	28%[2.33 µM]
SMILES	VDR inh	PLK1 PBD inh	CCT modulator	Sfp inh	Mm-Cpn inhibitor	G9a inh
CCOC1=C2[C@H](c3ccccc3Cl)N(S(=O)(=O)c3ccc(C)cc3)C[C@H]2C(C#N)(C#N)C(C#N)(C#N)C1	.	27µM*	1	.	.	.
Cc1ccccc1-n1c(=O)c2ccccc2n2c(=O)[nH]nc12	21%	-15%	-1	-2%	2%	12%[59 µM]
CCCCN(C)C1=Nc2cccc3cccc1c23	12%	-7%	0	2%	-6%	10µM*
OC(COc1ccc(Cl)cc1)CN1CCC(Cc2ccccc2)CC1 (stereo not given)	21%	-7%	1	5%	1%	28µM*
C=CCN(CC=C)c1ccc(N2C(=O)C3CCCCC3C2=O)cc1[N+](=O)[O-] (stereo not given)	0%	-12%	2	3%	-5%	22µM*
Cc1ccc2c(c1)-c1c(c(C(=O)NCCc3ccccc3)nn1C)CS2	11%	.	.	.	.	3%[59 µM]
COc1ccc(N=c2oc3c(OC)cccc3cc2C(=O)NCc2ccco2)cc1OC	16%	1%	-1	?	1%	?
CCCNC(=S)N1CCC(NC(=O)Nc2ccc(C)cc2)CC1	-16%	-1%	-1	-3%	0%	.
CCN(CC)CCn1c2c(c(SCC(=O)Nc3cccc4ccccc34)nc1=O)CCCC2	-2%	0%	-1	.	1%	13µM*
COc1ccc(-c2oc3cc(OC)ccc3c(=O)c2O)cc1	-9%	.	.	-3%	.	.
CCN(CC)c1ccc(NC(=O)OC)cc1	-12%	-1%	-5	-21%	-7%	3.5µM*
Cc1ccc(OCCOCCNC(C)(C)C)c([N+](=O)[O-])c1	2%	3%	-1	-1%	1%	14µM*
COc1ccc(NC(=O)COc2ccc(S(=O)(=O)NC3CCCCC3)cc2)c(OC)c1	-9%	.	.	.	.	6%[59 µM]
COc1cccc(CN(C)Cc2cc(=O)oc3cc(O)c(Cl)cc23)c1	14%	-4%	1	79µM*	-1%	45µM*
COC(=O)c1sccc1NC(=S)N1CCCCC1C (stereo not given)	5%	-5%	0	-22%	3%	?
CCN(CC)C(=O)C1CCCN(Cc2sccc2C)C1 (stereo not given)	-2%	5%	-2	-13%	0%	32µM*

Screening results deposited in PubChem by National Center for Advancing Translational Sciences (NCATS).
